Screens from PubChem.
Mcl1-Bid inh: Mcl-1/Bid interaction inhibition; 220,000 tested, 0.97% active; AID 1021; inhibition, % at 21.7 µM; Q07820; TR-FRET Mcl-1/Bid-Dy647 peptide binding, 1536-well;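 active = compounds that cut the binding signal by more than half at the single screening dose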;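 note: His-tagged Mcl-1 with europium anti-His antibody binding Bid BH3 peptide; 0% = Mcl-1 plus peptide wells and 100% = peptide-only wells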
14-3-3 Bad PPI: disrupts binding of bovine 14-3-3 zeta to phospho-Bad peptide; 220,000 tested, 0.71% active; TR-FRET 14-3-3zeta/Dy647-pBad peptide displacement, 1 h; inhibition, % at 21.7 µM; AID 781;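 active = inhibition above about 70%, limit read from the data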;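 note: 0% = full 14-3-3 plus peptide FRET controls and 100% = background without 14-3-3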
Target sequence (P63103 whole entry, looked up): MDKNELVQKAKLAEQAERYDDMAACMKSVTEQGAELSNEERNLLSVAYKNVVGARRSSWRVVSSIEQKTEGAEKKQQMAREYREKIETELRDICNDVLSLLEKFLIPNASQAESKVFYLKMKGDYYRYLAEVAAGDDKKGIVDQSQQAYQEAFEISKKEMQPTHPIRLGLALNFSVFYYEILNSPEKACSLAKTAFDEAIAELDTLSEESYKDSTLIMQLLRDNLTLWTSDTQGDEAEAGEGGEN
eIF4E-4G inh: blocks eIF4E binding to eIF4G; P63073+Q04637; inhibition, % at 21.7 µM; 220,000 tested, 0.37% active; TR-FRET eIF4E-eIF4GI(517-606) binding, 2 h;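 note: 0% = full FRET control wells and 100% = background wells lacking eIF4GI fragment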
Mcl1-Noxa inh: Mcl-1/Noxa interaction inhibition; Q07820; TR-FRET Mcl-1/Noxa peptide binding, 2 h; inhibition, % at 21.7 µM; 220,000 tested, 1.5% active; AID 1022;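 active = compounds that cut the protein-peptide binding signal by more than 50% relative to plate controls in a single-dose test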;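 note: His-tagged Mcl-1 with rhodamine Noxa BH3 peptide and terbium anti-His antibody; 0% = Mcl-1 plus Noxa peptide wells and 100% = peptide-only wells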
Bim-Mcl-1: human Bim-Mcl-1 interaction inhibition; 190,000 tested, 0.1% active; inhibition, % at 10 µM; Bead-based flow cytometry, Bim peptide-Mcl-1 binding; Q07820; in the data active = inhibition above about 40%;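 note: 0% = no compound tracer wells and 100% = peptide blocker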
p47phox inh: blocks human p47phox regulatory protein of NADPH oxidases; inhibition, % at 24.7 µM; AID 1274; 220,000 tested, 0.53% active; p47phox/p22phox peptide binding, fluorescence polarization, 2 h;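 note: 0% = p47phox with labelled peptide and 100% = labelled peptide alone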
Target sequence (P14598 whole entry, looked up): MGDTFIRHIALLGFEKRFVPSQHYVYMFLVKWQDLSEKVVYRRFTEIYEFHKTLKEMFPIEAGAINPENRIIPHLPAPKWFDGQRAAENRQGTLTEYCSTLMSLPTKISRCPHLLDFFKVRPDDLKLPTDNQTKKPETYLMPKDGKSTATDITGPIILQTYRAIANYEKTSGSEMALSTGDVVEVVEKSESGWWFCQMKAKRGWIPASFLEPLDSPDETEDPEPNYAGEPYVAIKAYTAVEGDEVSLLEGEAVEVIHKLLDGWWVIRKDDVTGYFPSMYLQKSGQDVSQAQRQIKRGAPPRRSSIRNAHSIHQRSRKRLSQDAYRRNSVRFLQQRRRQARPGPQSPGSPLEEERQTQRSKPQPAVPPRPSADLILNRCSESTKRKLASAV
The depositor's hits bear a star; · = no result given; [ ] = dose if it differs, or a comment. Only some compounds are listed: those with a hit (about 3.3% of all), similar ones and a draw of the others.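 Rule for the calls, unless noted: active = inhibition above about 30% (limit read from the data); inactive = the rest.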

SMILES	Mcl1-Bid inh	14-3-3 Bad PPI	eIF4E-4G inh	Mcl1-Noxa inh	Bim-Mcl-1	p47phox inh
CC1CCCC(NC(=O)COC(=O)c2ccccc2[N+](=O)[O-])C1C (centres undefined)	12.1	1.3	4.9	5.9	5.0	42.7*
O=C(O)CCC(=O)N1CCN(c2ncccn2)CC1	-3.5	-2.8	2.8	-8.9	·	1.9
O=c1oc2c(-c3cccc(F)c3)cc(O)cc2s1	-24.2	-9.1	-6.6	19.6	1.0	-9.9
CCOC(=O)C1=C(O)/C(=C\c2ccc(O)c(OCC)c2)N=C1C	-96.9	-9.7	-3.4	24.5	·	-27.0
CCC1=NNc2cccc3c(OC)ccc1c23	-1.9	-12.4	5.5	78.1*	32.0	138.3*
CC(=O)c1cccc2c(O)c(C3=Nc4ccccc4C3=O)[nH]c12	-39.0	-14.4	5.2	62.3*	2.0	2.9
CCCCNC(=O)CSc1nc2ccsc2c(=O)n1CCCC(=O)NCCc1ccc(S(N)(=O)=O)cc1	1.4	4.6	-1.8	14.9	0.0	31.0*
COc1cc(/C=C/C(=O)OCC(=O)Nc2cc(C)c(C)cc2[N+](=O)[O-])ccc1O	41.2	6.1	11.0	93.1*	·	22.6
CN1CCN(Cc2cccc(Oc3ccc(Cl)cc3)c2)CC1	66.6*	62.4	-0.5	27.0	-1.0	-1.1
CC(=O)Nc1ccc2cc3ccc(NC(C)=O)cc3nc2c1	0.6	6.0	11.4	58.5*	·	-5.3
Cc1nc2ccccc2n1CC(=O)NC1CCCC1	-7.9	71.0*	1.0	16.2	-2.0	-4.8
CCc1nnc(NC(=O)CSc2nnc(-c3ccco3)n2C)s1	-0.8	8.0	-2.0	6.5	-1.0	-6.0
O=C1N=C(N2CCN(c3ccccc3)CC2)S/C1=C\c1ccco1	-55.1	-12.0	1.9	6.8	0.0	-7.2
COc1ccc(CNC(C)C2COc3ccccc3O2)c(OC)c1 (centres undefined)	47.5	28.3	-0.5	4.2	-4.0	-5.1
COc1ccc(N(C(=O)CS(=O)CC(=O)Nc2ccc(F)cc2)C(C(=O)NC2CCCCC2)c2cccs2)cc1 (centres undefined)	61.5*	38.7	0.5	-80.9	-2.0	15.8
Cc1cc(NC(=O)/C=C/c2ccco2)ccc1NC(=O)c1ccccc1	-52.1	-12.1	1.0	17.7	0.0	-7.0
Cc1cc(=O)c2ccc(Cl)cc2[nH]1	-9.5	4.5	-1.6	-1.4	-3.0	-8.3
CN(/N=C\c1ccc(O)c(O)c1)c1nc(-c2ccccc2)cc(-c2ccccc2)n1	22.5	-4.5	4.1	72.5*	0.0	-13.9
Cc1nn(CC(=O)Nc2ccc3c(c2)nc2n3CCOC2)c(=O)c2ccccc12	0.1	-0.1	-2.2	11.4	-6.0	-0.6
O=S(=O)(N/N=C\C=C\c1ccccc1)c1ccc(Cl)cc1	-59.1	-5.9	9.3	15.4	0.0	-50.7
NC(=O)c1ccc(N=Cc2ccc([N+](=O)[O-])s2)cc1	-2.1	-12.2	-0.4	19.1	3.0	-6.2
CN1C=C/C(=C\c2cc[n+](C)c3ccccc23)c2ccccc21	1.4	25.6	25.9	84.9*	2.0	-3.1
CSc1nc2nc(-c3ccccc3)cc(=O)n2[nH]1	-4.0	78.8*	-7.7	-8.8	5.0	3.3
CSc1cnn(Cc2ccccc2)c(=O)c1SCc1ccccc1	-12.5	-4.3	19.6	99.1*	-7.0	1.2
COc1ccc(C2=CSC3=NCCN23)cc1F	-49.2	-0.3	38.2*[fluorescence artefact?]	15.9	-2.0	7.4
SMILES	Mcl1-Bid inh	14-3-3 Bad PPI	eIF4E-4G inh	Mcl1-Noxa inh	Bim-Mcl-1	p47phox inh
Cc1cc(N)ccc1-n1c(C)ccc1C	-204.1	-6.5	-4.9	26.0	0.0	-5.5
CN(C)c1ccc(C(c2nnnn2C(C)(C)C)N2CCc3ccccc3C2)cc1 (centres undefined)	-10.2	13.4	-0.8	68.3*	0.0	-7.3
Cc1cs/c(=N\N=C2CCCCC2)n1Cc1ccco1	-39.7	-12.9	-7.6	1.0	8.0	-11.5
CN=c1scc(C)n1/N=C/c1cc(Br)c(O)c(Br)c1	-12.3	5.7	7.2	29.1	1.0	-2.7
CCc1ccccc1NC(=S)NCC1CCN(c2ccc(OC)cc2)C1 (centres undefined)	-139.7	-3.6	16.0	22.8	·	-5.8
Cc1ccc(N2C(=O)CC(Cn3nc(C)cc3C)C2=O)cc1 (centres undefined)	91.1*	·	·	10.6	0.0	-7.1
Cc1ccc(NC(=S)N(CCCN2CCCC2)Cc2cccn2Cc2ccc(Cl)cc2)cc1C	-26.3	-8.7	-2.4	16.3	-4.0	4.8
COc1cc(C(=O)Nc2ccc(N(C)C)cc2)cc(OC)c1OC	-100.1	1.2	9.9	77.6*	2.0	-12.7
CC1CC1C(=O)OCC(=O)Nc1ccc2[nH]c(=O)[nH]c2c1 (centres undefined)	3.4	14.5	15.1	75.7*	0.0	-11.4
[O-][n+]1c2c(nn1-c1ccccc1)/C(=N/O)CCC2	-22.1	-4.7	2.1	4.7	3.0	-13.1
Cc1[nH]ccc(=O)c1OCc1ccc(Cl)cc1	-13.8	·	·	-17.9	1.0	5.9
O=C(O)c1ccc2nc(-c3ccccc3)c(-c3ccccc3)nc2c1	-12.6	-4.9	-6.4	12.1	-6.0	8.3
O=C(Nc1nc(-c2ccncc2)cs1)c1ccco1	-13.0	-5.2	-14.7	93.9*	-1.0	-10.4
CN(C)c1ccc(C(CNC(=O)c2ccccc2)c2c[nH]c3ccccc23)cc1 (centres undefined)	-0.9	3.4	-6.6	68.1*	-2.0	-34.2
CC(NC(=O)Nc1ccccc1)C(c1ccccc1)N1CCOCC1 (centres undefined)	-5.0	-5.7	6.1	21.1	-3.0	-5.7
COc1ccc(/C=N/NS(=O)(=O)c2ccccc2)cc1OC(=O)c1ccc(C)cc1	85.9*	-4.7	-6.7	22.8	0.0	-13.9
CN1C(=O)/C(=C\c2ccco2)N=C1c1ccc(Cl)cc1Cl	-35.2	3.5	3.6	-0.1	·	-6.3
CC(C)NCCCCOc1ccccc1-c1ccccc1	18.8	-8.0	-2.3	14.2	-1.0	-10.2
O=C(Nc1ccccc1)n1ccc(-c2ccc(-n3ccnc3)cc2)n1	-30.6	-15.6	-2.1	-6.6	0.0	1.2
Cc1cc(Cl)ccc1OCCCC(=O)NO	-17.9	-0.3	11.8	1.3	0.0	-13.3
